High-throughput results from PubChem.
Pf growth 96h – P. falciparum growth inhibition at 96 hour, primary screen for plastid delayed-death inhibitors; P. falciparum luciferase reporter growth, 96 h; AID 504834; Potency, µM (doses to about 28.7 µM), for the others: at the highest dose activity change, negative = inhibition, hits mostly inhibitors; 320,000 compounds, 6.9% hits; note: potency is the fitted concentration of half-maximal effect; % is set by controls: 0 for no effect and ±100 for the full control effect
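Cell-based qHTS: luciferase-tagged P. falciparum in erythrocytes (2% hematocrit, 0.05% parasitemia final) incubated with compounds for 96 hours, 37 C, 5% CO2; luciferase detection reagent then added and luminescence measured.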
Shiga inhibitor – Shiga toxin inhibition. Vero cells, Shiga toxin protein synthesis inhibition reporter. inhibition, % at 38.7 µM. 290,000 compounds, 9.2% hits; in the data active = inhibition mostly above about 28%, no sharp cut-off; inactive = mostly below about 43%; note: 0% is about no effect
CHX counter – affects cycloheximide protein synthesis inhibition readout, counter-screen | cell reporter, cycloheximide protein synthesis inhibition counterscreen | max response, % | 300,000 compounds, 12% hits | AID 2314; in the data active = max response mostly above about 13%, no sharp cut-off; inactive = mostly below about 14%; note: read at 38.3 µM for the half of the compounds with a filed dose; 0% is about no effect
Pf growth 48h – inhibits P. falciparum growth in the first generation, 48 h; 310,000 compounds, 5.9% hits; AID 504832; Potency, µM (top dose mostly 28.7 µM), for the others: at the top dose activity change, negative = inhibition, hits mostly inhibitors; P. falciparum luciferase growth in erythrocytes, 48 h; note: potency is the fitted concentration of half-maximal effect; % is set by controls: 0 for no effect and ±100 for the full control effect
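Compounds are pin-transferred into medium, infected erythrocytes (2% hematocrit, 0.1% parasitemia final) are added, and plates sit one parasite generation at 37 C in 5% CO2. Detection reagent is then added and luminescence measured.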
LmPK inhibitor – inhibitors of Leishmania mexicana pyruvate kinase. Q27686. 290,000 compounds, 0.37% hits. AID 1721. purified LmPK, Kinase-Glo ATP luminescence, 1 h. Potency, µM (series often up to 57.5 µM), for inactives: at the top dose activity change, negative = inhibition, actives largely listed as inhibitors; note: potency is the fitted concentration of half-maximal effect; % is set by controls: 0 for no effect and ±100 for the full control effect
Target sequence (Q27686 whole entry, looked up): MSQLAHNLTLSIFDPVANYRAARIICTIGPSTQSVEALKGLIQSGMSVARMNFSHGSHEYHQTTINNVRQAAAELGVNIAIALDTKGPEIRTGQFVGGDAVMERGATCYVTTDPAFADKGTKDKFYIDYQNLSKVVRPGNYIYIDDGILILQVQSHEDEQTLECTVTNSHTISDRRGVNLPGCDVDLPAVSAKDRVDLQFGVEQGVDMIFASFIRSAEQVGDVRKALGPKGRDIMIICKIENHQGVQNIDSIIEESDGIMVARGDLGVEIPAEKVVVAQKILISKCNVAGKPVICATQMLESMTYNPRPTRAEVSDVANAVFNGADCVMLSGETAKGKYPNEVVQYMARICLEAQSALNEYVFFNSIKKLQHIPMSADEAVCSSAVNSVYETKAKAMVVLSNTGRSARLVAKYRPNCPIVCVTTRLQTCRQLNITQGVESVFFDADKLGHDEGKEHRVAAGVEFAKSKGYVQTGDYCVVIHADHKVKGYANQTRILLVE
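0.1 nM LmPK, 0.5 mM PEP, 0.1 mM ADP; 50 mM imidazole pH 7.2, 7 mM MgCl2, 50 mM KCl; 1 h RT. Kinase-Glo luminescence readout, normalized to no-enzyme (full inhibition) and uninhibited wells.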
The depositor's hits bear a star; i = inactive; ? = inconclusive; . = no result shown; [ ] = another dose, or the depositor's remark. Sampled rows, rich in hits. Any-hit rate of the full collection: about 22%. Unless noted, calls come from the whole dose curve; as a rule, active = well fitted inhibition curve with a large enough effect; inconclusive = small, poorly fitted or top-dose-only effect, or another doubt; inactive = no such curve, though single readings can be large or run the other way.

SMILES	Pf growth 96h	Shiga inhibitor	CHX counter	Pf growth 48h	LmPK inhibitor
CC(C)CC(=O)N1CCN(C(=O)c2ccc(-c3ccccc3)cc2)CC1	59.4%	-2.5	-0.9	-16.1%	-7.7%
CCOc1ccccc1/C=C(\NC(=O)c1ccccc1)C(=O)NCCC(=O)O	-6.7%	43.2*	32.0	21.5%	-0.8%
Fc1ccc(CSc2nnc(-c3cccs3)o2)cc1	.	100.7*	65.1*	193.8%	1.6%
CSc1ncccc1C(=O)OCc1ccc(COC(=O)c2cccnc2SC)cc1	-1.2%	-4.8	-5.8	.	2.5%
Cc1c(C)c2cc(Cl)c(OCC(=O)NC3CC(C)(C)NC(C)(C)C3)cc2oc1=O	?	3.8	9.0	?	-1.7%
CCC(=O)Nc1cccc(NC(=S)NC(=O)c2ccccc2C)c1	i	71.8*	47.8*	?	-2.1%
Cc1nc(-c2ccc(NC(=O)c3ccccc3C)cc2)cs1	-55.3%[5.75 µM]	61.2*	31.1*	368.6%	?
Cc1c(N(C)S(=O)(=O)c2ccc(Cl)c(C(=O)N3CCC(C(N)=O)CC3)c2)c(=O)n(-c2ccccc2)n1C	10.1%	.	.	4.6%	.
Cc1ccc(NC2Sc3ccccc3NC2=O)cc1Cl (centres undefined)	80.8%	25.7	13.1*	35.0%	5.6%
COc1ccc(OCC2CCNCC2)cc1	2.3%	38.7*	32.9*	132.2%	-0.1%
COc1ccc(CCC(C)NCc2cccc(Br)c2)cc1 (centres undefined)	8.28µM*	-10.2	-1.5	-7.0%	-0.2%
COc1ccc(N2CCN(C(=S)NC(C)c3ccccc3)CC2)cc1 (centres undefined)	16.0%	1.5	5.8	?	0.4%
CCOC(=O)c1c(-c2ccc(C)s2)csc1NC(=O)c1cccs1	36.3%	5.9	-4.4	.	-1.2%
Cc1cccc(CCN(C(=O)c2csnn2)C(C(=O)NC2CCCC2)c2ccco2)c1 (centres undefined)	28.2%	-10.9	-2.4	?	6.5%
COc1ccc2c(c1)sc(=N)n2C	3.7µM*	-13.1	-6.4	?	1.0%
Fc1ccc2nc(Nc3nc4cc5c(cc4s3)OCCO5)sc2c1	97.5%	25.2*	62.1*	113.3%	-6.0%
COc1ccc(-c2noc(CNC(=O)CCCN3C(=O)[C@H]4CC=CC[C@H]4C3=O)n2)cc1	-36.5%	15.1	18.1*	5.6%	1.0%
CCOC(=O)c1c(-c2ccccc2)oc2ccc(OCC(O)CN(C)C)cc12 (centres undefined)	?	-9.0	-2.6	?	1.8%
CC1CN(C(=O)CCNS(=O)(=O)c2ccc(Br)cc2)CC(C)O1 (centres undefined)	19.0%	.	.	31.6%	.
CC(=O)c1c(C)nc(Nc2nc3ccccc3s2)nc1C	i	98.1*	68.0*	309.9%	-6.6%
Cc1c(C(=O)N2CCOCC2)sc(NC(=O)c2ccc([N+](=O)[O-])cc2)c1C#N	28.6%	-6.6	-4.4	-17.2%	-8.9%
Cc1ccc(NC(=O)N(CCC(=O)O)Cc2ccccc2)cc1	17.2%	-9.3	-1.2	12.9%	0.6%
CCn1ncc(Br)c1C(=O)Nc1c(C)nn(Cc2c(F)c(F)c(F)c(F)c2F)c1C	?	1.2	7.3	-10.6%	-3.0%
O=C(CSc1ccccc1C(=O)O)NC1CCCCCC1	?	24.3	-3.1	32.3%	-0.9%
O=C(N=C1SC2CS(=O)(=O)CC2N1c1ccccc1Cl)C1CCCO1 (centres undefined)	31.9%	-4.2	-2.0	-3.0%	-2.6%
NS(=O)(=O)c1ccc(Nc2nc(-c3cccnc3)cs2)cc1	-13.2%	-9.2	1.4	-9.3%	4.7%
CC(=O)c1c(C)[nH]c(C(=O)Nc2ccc(C)c(S(=O)(=O)Nc3ccc(C)cc3C)c2)c1C	?	-5.4	-1.6	13.1µM*	5.2%
O=C(Oc1ccc(Br)cc1)c1n[nH]c(=O)c2ccccc12	-22.9%	-23.0	-1.8	-4.5%	-1.9%
c1ccc(Cn2c[n+](Cc3ccccc3)c3ccccc32)cc1	6.57µM*	-3.6	3.6	?	-8.4%
Cc1c(NC(=O)Nc2ccccc2Cl)c(=O)n(-c2ccccc2)n1C	38.5%	3.8	-0.5	?	-9.8%
